Measurements published in PubChem BioAssay (NCATS).
Records with an inconclusive call do not appear. Activity calls are given as the source filed them. Calls follow the shape of the dose curve; as a rule, active = well fitted curve in the direction sought with a large enough effect; inconclusive = small, poorly fitted or top-dose-only effect, or another doubt; inactive = no such curve, though single readings can be large; an effect the other way counts as inactive or inconclusive.

How the values were obtained:
[1] = Cellular Toxicity (caspase-3) Mesangial (AID 660); details: mesangial cells, normalized: DMSO 0%, 100 µM tamoxifen 100%; at 91.7 µM (top of the series);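 also: combined caspase 3 and 7 activity read by Caspase-Glo luminescence; cells exposed to compound for 16 h before the caspase read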
Procedure, shortened: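 Human renal glomerular mesangial cells, 1000/well, 5 h at 37 C before 16 h compound treatment. Caspase-Glo 3/7 luminescence after 20 min; normalized to DMSO and 100 uM tamoxifen, AC50 from Hill fit.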

[2] = Cellular Toxicity (caspase-3) SK-N-SH (AID 661);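 also: 0% = DMSO basal and 100% = 10 µM staurosporine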
Procedure, shortened: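 Human SK-N-SH neuroblastoma cells, 1500/well, were exposed to compounds for 16 hours at 37 °C. Caspase-Glo 3/7 luminescence was normalized to DMSO (basal) and 10 uM staurosporine (100%), and AC50 came from a Hill fit.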

[3] = Cellular Toxicity (caspase-3) H-4-II-E (AID 663); details: H-4-II-E rat hepatoma, scaled: DMSO 0%, 100 µM tamoxifen 100%; at 92.2 µM (top of the series);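 also: cells exposed to compound for 16 hr before readout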
Procedure, shortened: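 Apoptosis induction is scored as increased luminescence from caspase 3/7 substrate cleavage in rat hepatoma H-4-II-E cells exposed to compound for 16 hr. Activity is scaled between DMSO and 100 uM tamoxifen.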

[4] = Cellular Toxicity (caspase-3) Hek293 (AID 664); details: HEK293 caspase-3 activation, DMSO = 0%, 100 µM tamoxifen = 100%; at 92.2 µM (top of the series);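 also: cells exposed to compound for 16 h at 37 °C before readout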
Procedure, shortened: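 HEK293 cells in complete medium treated 16 h at 37 °C, then Caspase-Glo 3/7 luminescence read after 20 min at room temperature. Normalized to DMSO and 100 uM tamoxifen; AC50 from Hill fit of concentration-response.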

[5] = Cellular Toxicity (caspase-3) N2a (AID 665);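 also: compound exposure lasted 16 h at 37 °C before readout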
Procedure, shortened: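 Mouse N2a neuroblastoma cells, 1500 per well, treated 16 h at 37 °C in complete medium; caspase-3/7 activity by Caspase-Glo luminescence after 1 h. Normalized to DMSO and 10 uM staurosporine; AC50 from Hill fits.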

[6] = Cellular Toxicity (caspase-3) NIH 3T3 (AID 666);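 also: caspase signal read after 16 h compound exposure; 0% = DMSO basal and 100% = 100 µM tamoxifen stimulation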
Procedure, shortened: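 Mouse NIH 3T3 fibroblasts (1000/well) treated 16 h at 37 C; caspase-3/7 activity measured by Caspase-Glo 3/7 luminescence after 20 min. Normalized to DMSO and 100 uM tamoxifen; AC50 from Hill fits.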

[7] = Cellular Toxicity (caspase-3) Renal Proximal Tubule (AID 667); details: Potency: caspase-3 activation;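 also: cells exposed to compound for 16 hours at 37 °C before detection; 0% = DMSO basal and 100% = 10 µM staurosporine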
Procedure, shortened: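 Freshly isolated primary rat kidney proximal tubule cells, 1000/well, treated 16 hr at 37 °C, then Caspase-Glo 3/7 luminescence after 1 hr. Normalized to DMSO and 10 uM staurosporine; AC50 from Hill fit.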

[8] = target: Cytochrome P450 3A4 (Homo sapiens) (UniProt P08684); test: qHTS Assay for Inhibitors and Substrates of Cytochrome P450 3A4 (AID 884); also: % is scaled to controls: 0 for no effect and ±100 for the full control effect; nearly all actives have a fitted effect of over 50% in size
Procedure, shortened: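 20 nM human CYP3A4 with 25 uM Luciferin-PPXE (at KM) in 200 mM KPO4, preincubated 10 min with compound; NADPH regeneration started a 60 min RT reaction. Luciferin detected by luminescence, normalized to 57 uM ketoconazole as full inhibition.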

[9] = Cell Viability - LYMP2-001 (AID 921);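 also: 0% = DMSO only and full inhibition = tetraoctylammonium bromide control wells; nearly all actives have a fitted effect of over 70% in size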
Procedure, shortened: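 Human lymphoblastoid LYMP2-001 cells, 2500 per well, in complete medium, treated 24 h at 37 C. Viability from cellular ATP by CellTiter-Glo luminescence; AC50 from Hill-equation fits of qHTS concentration-response.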

[10] = MultiTox-Fluor Cytotoxicity Assay - LYMP1-001 - Dead Cells (AID 946)
Procedure, shortened: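 Seed 2500 LYMP1-001 cells/well, incubate 5 hr at 37 C; add compound, 16 hr at 37 C; add MultiTox-Fluor reagent, 60 min RT; read dead-cell fluorescence Ex/Em=485/520. Normalize to DMSO and 15 uM tetraoctylammonium bromide.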

[11] = MultiTox-Fluor Cytotoxicity Assay - LYMP1-001 - Live Cells (AID 947);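 also: 0% = DMSO only and full inhibition = tetraoctylammonium bromide control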
[12] = Cell Viability - LYMP1-002 - Assay at 16 hr (AID 948);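 also: 0% = DMSO alone and full effect = 92 µM tetraoctylammonium bromide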
Procedure, shortened: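 LYMP1-002 human lymphoblastoid cells, 2500/well, were treated with compounds for 16 hr at 37 C in complete medium. Viability was read as intracellular ATP by CellTiter-Glo luminescence, and AC50 was derived from a Hill fit to concentration-response data.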

[13] = MultiTox-Fluor Cytotoxicity Assay - LYMP1-002 - Live Cells (AID 955); also: % is scaled to controls: 0 for no effect and ±100 for the full control effect
Procedure, shortened: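 Human lymphoblastoid LYMP1-002 cells, 2500/well, treated 16 h at 37 C in complete medium. Live-cell protease activity via GF-AFC fluorescence (Ex/Em 405/510) after 60 min reagent incubation; AC50 from Hill fits.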

[14] = MultiTox-Fluor Cytotoxicity Assay - LYMP1-002 - Dead Cells (AID 960); also: nearly all actives have a fitted effect of over 60% in size
Procedure, shortened: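 Human lymphoblastoid LYMP1-002 cells, 2500/well, treated 16 h at 37 C; dead-cell protease cleavage of bis-AAF-R110 read by fluorescence (485/520); normalized to DMSO and 15 uM tetraoctylammonium bromide; AC50 from Hill fit.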

[15] = MultiTox-Fluor Cytotoxicity Assay - LYMP1-003 - Dead Cells (AID 961); also: nearly all actives have a fitted effect of over 70% in size
Procedure, shortened: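 LYMP1-003 lymphoblastoid, 2500 cells/well, 5 hr settle then 16 hr cpd at 37 C; MultiTox-Fluor reagent 60 min RT; Ex/Em 485/520 dead-cell signal; norm. DMSO = 0%, 15 uM tetraoctylammonium bromide = 100%; Hill AC50.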

[16] = MultiTox-Fluor Cytotoxicity Assay - LYMP1-003 - Live Cells (AID 962);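 also: 0% = DMSO only and full loss = 92 µM tetraoctylammonium bromide; cytotoxic hits lower the live-cell protease signal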
Procedure, shortened: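 LYMP1-003 lymphoblastoid cells, 2500/well in complete medium, treated 16 h at 37 C; live-cell protease cleavage of GF-AFC read by fluorescence (Ex/Em 405/510) after 60 min reagent; AC50 from Hill fits of concentration-response.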

[17] = Cell Viability - LYMP1-003 - Assay at 24 hr (AID 963);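 also: plate controls were DMSO only for no effect and tetraoctylammonium bromide positive control for full effect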
Procedure, shortened: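 Human lymphoblastoid LYMP1-003 cells, 2500/well, treated 24 h at 37 C in complete medium. Viability read as intracellular ATP by CellTiter-Glo luminescence after 30 min at room temperature; AC50 from Hill-equation fits of qHTS concentration-response.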

[18] = Cell Viability - LYMP1-003 - Assay at 40 hr (AID 964); also: % is scaled to controls: 0 for no effect and ±100 for the full control effect; nearly all actives have a fitted effect of over 60% in size
Procedure, shortened: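 LYMP1-003 human lymphoblastoid cells, 2500/well, preincubated 5 h at 37 C, then treated with compound for 40 h at 37 C. Intracellular ATP read by CellTiter-Glo luminescence after 30 min at room temperature; AC50 from Hill-equation fits.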

[19] = Cell Viability - LYMP2-003 (AID 965);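 also: cells exposed to compounds for 24 h before reading; 0% = DMSO only and full effect = 92 µM tetraoctylammonium bromide; nearly all actives have a fitted effect of over 50% in size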
Procedure, shortened: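 Human lymphoblastoid LYMP2-003 cells, 2500/well, exposed to compounds for 24 h at 37 C in complete medium. Viability read as intracellular ATP by CellTiter-Glo luminescence; AC50 from Hill-equation fits of qHTS concentration-response data.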

Cytochrome P450 3A4 (Homo sapiens), sequence (P08684 whole entry, looked up): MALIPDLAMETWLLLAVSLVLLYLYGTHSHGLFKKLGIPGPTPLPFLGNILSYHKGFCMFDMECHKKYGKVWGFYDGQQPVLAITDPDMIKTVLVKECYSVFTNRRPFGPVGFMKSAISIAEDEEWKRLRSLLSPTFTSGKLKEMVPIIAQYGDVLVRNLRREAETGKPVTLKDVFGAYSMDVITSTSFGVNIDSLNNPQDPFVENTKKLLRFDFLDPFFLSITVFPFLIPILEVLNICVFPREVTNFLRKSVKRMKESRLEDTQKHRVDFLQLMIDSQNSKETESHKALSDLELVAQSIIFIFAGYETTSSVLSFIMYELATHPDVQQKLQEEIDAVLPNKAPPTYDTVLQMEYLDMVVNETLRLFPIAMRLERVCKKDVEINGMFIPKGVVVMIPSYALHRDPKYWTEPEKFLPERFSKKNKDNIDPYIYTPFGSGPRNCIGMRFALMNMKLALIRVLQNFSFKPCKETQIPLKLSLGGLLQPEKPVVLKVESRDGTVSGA

Cc1ccc(C)c(O)c1
inactive: caspase-3 activation [1] 0.131% | outcome [2] | caspase-3 activation [3] 0.256% | caspase-3 activation [4] 0.519% | outcome [5] | outcome [6] | Potency [7] | Potency [8] | Potency [9] | outcome [10] | outcome [11] | outcome [12] | outcome [13] | outcome [14] | Potency [15] | Potency [16] | Potency [17] | Potency [18] | Potency [19]

Cc1c(N)cccc1[N+](=O)[O-]
inactive: caspase-3 activation [1] 0.18% | outcome [2] | caspase-3 activation [3] -0.123% | caspase-3 activation [4] 1.08% | outcome [5] | outcome [6] | Potency [7] | Potency [8] | Potency [9] | outcome [10] | outcome [11] | outcome [12] | outcome [13] | outcome [14] | Potency [15] | Potency [16] | Potency [17] | Potency [18] | Potency [19]

Cc1ccc(CO)cc1
inactive: caspase-3 activation [1] -1.48% | outcome [2] | caspase-3 activation [3] 0.0936% | caspase-3 activation [4] 0.73% | outcome [5] | outcome [6] | Potency [7] | Potency [8] | Potency [9] | outcome [10] | outcome [11] | outcome [12] | outcome [13] | outcome [14] | Potency [15] | Potency [16] | Potency [17] | Potency [18] | Potency [19]

CCCCCO
inactive: caspase-3 activation [1] 1.64% | outcome [2] | caspase-3 activation [3] -0.271% | caspase-3 activation [4] -0.0419% | outcome [5] | outcome [6] | Potency [7] | Potency [8] | Potency [9] | outcome [10] | outcome [11] | outcome [12] | outcome [13] | outcome [14] | Potency [15] | Potency [16] | Potency [17] | Potency [19]

CC1(N)CCC(C(C)(C)N)CC1 (stereo unspecified)
inactive: caspase-3 activation [1] -0.66% | outcome [2] | caspase-3 activation [3] 0.688% | caspase-3 activation [4] -1.41% | outcome [5] | outcome [6] | Potency [7] | Potency [8] | Potency [9] | outcome [10] | outcome [11] | outcome [12] | outcome [13] | outcome [14] | Potency [15] | Potency [16] | Potency [17] | Potency [18] | Potency [19]

CCCCOCCOCCOCCCC
inactive: caspase-3 activation [1] -0.157% | outcome [2] | caspase-3 activation [3] -0.168% | caspase-3 activation [4] -0.809% | outcome [5] | outcome [6] | Potency [7] | Potency [8] | Potency [9] | outcome [10] | outcome [11] | outcome [12] | outcome [13] | outcome [14] | Potency [15] | Potency [16] | Potency [17] | Potency [18] | Potency [19]

O=[N+]([O-])c1ccc(NCCO)c(OCCO)c1
inactive: caspase-3 activation [1] 0.383% | outcome [2] | caspase-3 activation [3] 0.77% | caspase-3 activation [4] 0.203% | outcome [5] | outcome [6] | Potency [7] | Potency [8] | Potency [9] | outcome [10] | outcome [11] | outcome [12] | outcome [13] | outcome [14] | Potency [15] | Potency [16] | Potency [17] | Potency [18] | Potency [19]

Cc1cc(C(=O)O)ccc1[N+](=O)[O-]
inactive: caspase-3 activation [1] 0.159% | outcome [2] | caspase-3 activation [3] -0.927% | caspase-3 activation [4] 1.07% | outcome [5] | outcome [6] | Potency [7] | Potency [8] | Potency [9] | outcome [10] | outcome [11] | outcome [12] | outcome [13] | outcome [14] | Potency [15] | Potency [16] | Potency [17] | Potency [18] | Potency [19]

CCC(C)=O
inactive: caspase-3 activation [1] -0.0673% | outcome [2] | caspase-3 activation [3] 0.152% | caspase-3 activation [4] -2.5% | outcome [5] | outcome [6] | Potency [7] | Potency [8] | Potency [9] | outcome [10] | outcome [11] | outcome [12] | outcome [13] | outcome [14] | Potency [15] | Potency [17] | Potency [19]

OC/C(Br)=C(\Br)CO
inactive: caspase-3 activation [1] 0.44% | outcome [2] | caspase-3 activation [3] -0.67% | caspase-3 activation [4] 0.816% | outcome [5] | outcome [6] | Potency [7] | Potency [8] | Potency [9] | outcome [10] | outcome [11] | outcome [12] | outcome [13] | outcome [14] | Potency [15] | Potency [16] | Potency [17] | Potency [18] | Potency [19]

C[C@@H]1CC2(OC[C@]3(C)O[C@H]23)O[C@H]2C[C@@]3(C)[C@@H]4CC[C@H]5C(C)(C)C(O[C@@H]6OC[C@@H](O)[C@H](O)[C@H]6O)CC[C@@]56C[C@@]46CC[C@]3(C)[C@@H]12 (stereo partly specified)
inactive: caspase-3 activation [1] 2.15% | outcome [2] | caspase-3 activation [3] 2.6% | caspase-3 activation [4] 3.04% | outcome [5] | outcome [6] | Potency [7] | Potency [8] | Potency [9] | outcome [10] | outcome [11] | outcome [12] | outcome [13] | outcome [14] | Potency [15] | Potency [17] | Potency [18] | Potency [19]

Cc1nc2ccc(Cl)cc2[nH]1
inactive: caspase-3 activation [1] -0.773% | outcome [2] | caspase-3 activation [3] 0.101% | caspase-3 activation [4] -1.32% | outcome [5] | outcome [6] | Potency [7] | Potency [8] | Potency [9] | outcome [10] | outcome [11] | outcome [12] | outcome [13] | outcome [14] | Potency [15] | Potency [16] | Potency [17] | Potency [18] | Potency [19]

CC(=O)C1(C)CC2=C(CCCC2(C)C)CC1C (stereo unspecified)
inactive: caspase-3 activation [1] 1.57% | outcome [2] | caspase-3 activation [3] 1.88% | caspase-3 activation [4] 2.01% | outcome [5] | outcome [6] | Potency [7] | Potency [8] | Potency [9] | outcome [10] | outcome [11] | outcome [12] | outcome [13] | outcome [14] | Potency [15] | Potency [16] | Potency [17] | Potency [19]

Nc1nc2ccccc2[nH]1
inactive: caspase-3 activation [1] -0.927% | outcome [2] | caspase-3 activation [3] -0.868% | caspase-3 activation [4] 0.0156% | outcome [5] | outcome [6] | Potency [7] | Potency [8] | Potency [9] | outcome [10] | outcome [11] | outcome [12] | outcome [13] | outcome [14] | Potency [15] | Potency [16] | Potency [17] | Potency [18] | Potency [19]
